Assay outcomes as filed in PubChem.
PostGolgi ctrl: growth of the yeast control strain, post-Golgi counter-screen; AID 738; efflux-deficient yeast background strain, growth absorbance A615, 16 h; hit rate 5% among 98,000; inhibition, % at 10 µM
CYP2C9 act: increases human cytochrome P450 2C9 activity | P11712 | recombinant CYP2C9, luciferin-H conversion, luminescence; hits give high values; factor 1 = untreated enzyme, 0 = blocked | activation factor at 5 µM | hit rate 1.4% among 96,000;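 active = activation factor of 2 or more for CYP2C9 at a 5 µM dose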;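 also: 0 = sulfaphenazole-blocked wells and 1 = vehicle-only wells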
Target sequence (P11712 whole entry, looked up): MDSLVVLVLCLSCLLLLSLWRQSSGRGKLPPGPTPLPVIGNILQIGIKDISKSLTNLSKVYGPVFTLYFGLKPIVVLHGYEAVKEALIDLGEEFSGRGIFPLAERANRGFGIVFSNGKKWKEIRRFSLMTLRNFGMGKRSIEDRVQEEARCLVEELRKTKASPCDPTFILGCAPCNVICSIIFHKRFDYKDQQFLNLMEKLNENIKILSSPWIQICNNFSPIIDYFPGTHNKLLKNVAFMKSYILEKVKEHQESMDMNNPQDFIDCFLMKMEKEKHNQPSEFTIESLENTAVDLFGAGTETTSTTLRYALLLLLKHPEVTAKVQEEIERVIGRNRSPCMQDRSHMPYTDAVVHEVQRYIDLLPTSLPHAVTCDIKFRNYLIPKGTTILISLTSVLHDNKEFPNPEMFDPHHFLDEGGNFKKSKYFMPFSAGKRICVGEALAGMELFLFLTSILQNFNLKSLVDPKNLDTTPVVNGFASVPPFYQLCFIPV
CYP2C19 act: cytochrome P450 2C19 (human) activation; P33261; recombinant CYP2C19, luciferin-H EGE luminescence; hits give high values; 0 = fully inhibited enzyme, 1 = untreated enzyme; activation factor at 5 µM; 96,000 tested, under 10 active;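 active = activation factor of at least 2 at 5 µM in the primary screen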;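 also: 0 = wells with 2.5 mM tranylcypromine and 1 = vehicle-only wells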
CYP2C19 inh: inhibitors of human CYP2C19; CYP2C19 Supersomes, luciferin-H EGE luminescence, 30 min; inhibition, % at 5 µM; hit rate 21% among 96,000; AID 778;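 active = CYP2C19 inhibition above a set limit at 5 µM in the primary screen, cut at about 50% in these data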;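 also: plate controls were negative control wells for no effect and 2.5 mM tranylcypromine positive control for full effect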
CYP2C9 inh: human CYP2C9 inhibition | AID 777 | hit rate 20% among 96,000 | CYP2C9 Supersomes, luciferin-H conversion, luminescence | P11712 | inhibition, % at 5 µM;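 active = blocking of liver enzyme CYP2C9 beyond about 50% at 5 µM, limit read from the data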
PostGolgi yeast: growth inhibition of a yeast mutant, post-Golgi transport screen; post-Golgi transport phenotypic cell assay; inhibition, % at 10 µM; hit rate 0.9% among 98,000; AID 739;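 also: yeast cells grown in 1536-well plates; yeast grown about 18 h at 30C before absorbance read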
Numbers without * were called inactive; x = no result given. Compounds with a hit are over-represented: about 32% of the library has one in this group of screens. Rule as the data show it, unless noted: active = inhibition above about 30%; inactive = the rest.

SMILES	PostGolgi ctrl	CYP2C9 act	CYP2C19 act	CYP2C19 inh	CYP2C9 inh	PostGolgi yeast
Cc1ccc(OCCN2C(=O)c3ccccc3C2=O)cc1	11.0	0.6	0.2	81.3*	38.5	0.3
O=C(COc1cccc2ccccc12)NNC(=O)Nc1ccccc1	2.2	2*	0.5	53.2*	-103.6	0.8
Cc1ccnc(N2CCC(C(=O)NNC(=O)c3ccccc3)CC2)n1	-1.1	0.9	0.9	8.0	7.5	0.0
O=C(COC(=O)CCC(=O)c1cccs1)Nc1cccc(S(=O)(=O)N2CCOCC2)c1	-0.1	0.7	0.4	63.8*	29.8	-1.5
CCSc1nnc(-c2ccc(S(=O)(=O)NCc3cccs3)cc2)o1	-1.3	0.3	0.9	13.0	69.7*	-4.9
Cc1c(NS(=O)(=O)c2ccc3c(c2)OCCO3)cccc1-c1nc2cccnc2s1	17.6	0.2	0	100.4*	82.7*	-0.5
COc1ccc(CCNC(=O)CSc2nnnn2-c2ccccc2OC)cc1OC	1.3	0.7	0.7	31.8	29.0	-9.9
CC1(C)CC(CC(=O)O)(c2ccccc2)CCO1 (configuration not stated)	-4.2	1	0.9	5.6	3.3	-0.5
O=C(N/N=C/c1ccc(OCC(=O)N2CCCCC2)cc1)c1ccccc1	2.6	0.9	0.9	10.0	5.6	-4.5
CC(=O)Nc1cccc(NC(=O)c2c(-c3c(Cl)cccc3Cl)noc2C)c1	2.6	0.1	0.2	81.8*	86.6*	0.5
CCNC(=O)n1nccc1C(C)Oc1cccc(C(F)(F)F)c1 (configuration not stated)	34.6*	0.7	0.4	56.1*	26.2	-5.5
N#CC1=C(N)SC(N)=C(C#N)C1c1c(Cl)cccc1Cl	-5.8	0	0.1	89.3*	95.1*	-1.6
O=C(CSc1nc2ccccc2c(=O)[nH]1)N1CCN(S(=O)(=O)c2ccccc2)CC1	0.5	0.8	0.8	16.1	21.8	-4.9
COc1ccc(S(=O)(=O)NCCSCc2ccccc2C)cc1Br	35.9*	2*	0.2	80.8*	-98.1	-0.6
COc1ccc(-c2nc(CN3CCC(C(=O)N4CCc5ccccc54)CC3)c(C)o2)cc1OC	11.3	0.7	0.9	13.4	30.1	0.0
O=C(CN(Cc1ccccc1F)C(=O)Cn1nnc(-c2cccs2)n1)NCC1CCCO1 (configuration not stated)	17.9	0.4	0.3	68.3*	63.1*	0.8
Cc1cc(S(=O)(=O)NC2CCCCC2)ccc1OCC(=O)NCc1ccccn1	5.7	0.5	0.8	18.3	54.0*	-3.8
CCOC(=O)CNC(=O)C(CC(C)C)NC(=O)C1CCCCC1 (configuration not stated)	3.1	1.1	1	2.3	-11.8	-0.8
O=C(Nc1ccnc(-c2cccnc2)n1)c1ccccc1Cl	4.7	0.8	0.8	24.1	25.0	-2.4
Cn1c(=O)c2c(nc(SCC(=O)O)n2Cc2cc3c(cc2Cl)OCO3)n(C)c1=O	-7.1	0.8	1	-1.5	21.1	-9.1
O=c1[nH]c(=O)n(Cc2ccccc2)c2c1CCC2	2.4	1	1	3.5	4.6	0.0
CC(=O)N1CCN(C(=S)c2ccc(-c3ccc(Cl)cc3)o2)CC1	27.4	0.8	0.8	20.2	15.1	0.7
C=CCn1c(Cc2nc3ccc(Cl)cc3[nH]2)n[nH]c1=S	0.0	0.7	0	97.9*	32.4	3.5
Cc1ccc(C2CC(c3cccc(Br)c3)Nc3nnnn32)cc1 (configuration not stated)	11.7	0.7	0.5	51.4*	34.7	4.5
Cc1cccc(-n2ncc3c(NCc4ccccn4)ncnc32)c1	11.2	0.7	0.8	21.5	32.5	-5.5
SMILES	PostGolgi ctrl	CYP2C9 act	CYP2C19 act	CYP2C19 inh	CYP2C9 inh	PostGolgi yeast
CC1CCc2nn(CC(=O)NC3CCCC3)cc2C1 (configuration not stated)	7.4	0.7	0.4	59.0*	28.6	1.8
CCOC(=O)Cc1csc2nc3sc(C)c(C)c3c(=O)n12	18.6	0.8	0.4	55.5*	16.7	7.8
CCC(=O)Nc1cccc(-c2nc3ccccc3o2)c1	1.7	0.8	0.5	53.5*	21.9	-6.9
CN(CC(CC(=O)Nc1nncs1)c1ccccc1)S(=O)(=O)c1ccccc1 (configuration not stated)	6.2	0.5	0.1	89.8*	54.1*	5.2
CC1CCCCC1NC(=S)Nc1ccc(SC(F)F)cc1 (configuration not stated)	16.5	2.3*	0.4	61.0*	-125.3	5.6
Cc1nc2ncnn2c(C)c1CCC(=O)N1CCN(c2ccccn2)CC1	-6.4	1.2	1.2	-18.1	-24.4	-5.6
CSc1ccc(C2C3(C#N)C(N)=NC4(OCCO4)C23C#N)cc1 (configuration not stated)	8.6	1	0.8	20.4	2.9	-4.2
COC(=O)C(NC(=O)Nc1ccccc1OC)C(C)C (configuration not stated)	9.4	0.9	0.4	59.1*	12.0	-6.2
CCS(=O)(=O)c1ccc(O)c(NC(=O)Nc2ccccc2)c1	2.4	0.8	1	4.0	18.9	-7.6
Nc1nc(N)c2sc3nc4c(cc3c2n1)CCC4	4.4	1	0.9	11.9	-0.1	-8.2
COc1ccc(-c2csc(N(CC3CCCO3)C(=O)c3cccs3)n2)cc1 (configuration not stated)	13.4	0.1	0.1	87.8*	91.9*	-0.7
Cc1ccc(S(=O)(=O)NCc2cn3c(C)csc3n2)cc1	14.3	1.1	0.8	19.5	-8.8	-2.3
CCCCNC(=O)COC(=O)c1ccc(Cl)c(S(N)(=O)=O)c1	-3.8	1.5	1.1	-13.9	-49.3	-6.7
Cc1ccc(C(=O)NNC(=O)C2CCCN(c3ncccn3)C2)cc1 (configuration not stated)	1.1	0.9	0.7	28.5	9.3	10.7
Cc1cc(C)n2nc(SCc3nc4ccccc4[nH]3)nc2n1	4.9	0.8	0.3	70.6*	20.5	-1.1
CCOC(=O)Cn1nnnc1C(CC)N(Cc1ccccc1)Cc1cc2cc(C)ccc2[nH]c1=O (configuration not stated)	2.6	0.5	0.4	58.3*	54.4*	3.6
N/C(=N\OC(=O)c1cccc(F)c1)c1ccccc1	5.6	1	1	0.3	-2.7	-2.1
O=C(CN1CCN(Cc2ccccc2Cl)C1=O)NCC1CCCO1 (configuration not stated)	-2.4	1.5	1	0.0	-46.9	-4.6
